In PubChem BioAssay (Tox21):
Results filed as inconclusive are left out. Activity calls are given as the source filed them. Unless noted, calls come from the whole dose curve; as a rule, active = well fitted curve in the direction sought with a large enough effect in the repeat runs; inconclusive = weak or mixed curves; inactive = no such curve, though single readings can be large; an effect the other way counts as inactive or inconclusive.

Assays:
[1] = qHTS assay to identify small molecule agonists of the NFkB signaling pathway (AID 1159509; active = well fitted curve in the direction sought with a large enough effect in the signal ratio in the repeat runs, not every such curve was filed as active; the % refers to the signal ratio; note: series mostly up to about 61 µM)
In short: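 Beta-lactamase reporter assay run in quantitative high-throughput format on an NF-kB-responsive ME-180 line, with 5 hr compound treatment and a FRET-based blue/green fluorescence readout.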

[2] = qHTS assay to identify small molecule agonists of the NFkB signaling pathway - cell viability counter screen (AID 1159515; calls by dose curve; note: series mostly up to about 61 µM; nearly all actives have a fitted effect of over 55% in size)
In short: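 Parallel cytotoxicity counter screen in ME-180 cells carrying an NFkB-response-element beta-lactamase reporter, 2,000 cells/well. Compound exposure lasted 5 hr at 37 C, 5% CO2. Cell viability was quantified by CellTiter-Glo luminescence.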

[3] = qHTS assay to identify small molecule agonists of the endoplasmic reticulum stress response signaling pathway (AID 1159516; active = well fitted activation curve with a large enough effect in the signal ratio in the repeat runs, not every such curve was filed as active; the % refers to the signal ratio)
In short: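 Using a HeLa line with an ESRE-driven beta-lactamase gene, agonist activity was measured by FRET substrate fluorescence (460 and 530 nm emission) after cells were treated with compounds for 5 hr at 37 C and 5% CO2.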

[4] = qHTS assay to identify small molecule agonists of the endoplasmic reticulum stress response signaling pathway - cell viability counter screen (AID 1159517; calls by dose curve;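 note: HeLa cells carrying an ER stress response element beta-lactamase reporter; series mostly up to about 61 µM; nearly all actives have a fitted effect of over 50% in size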)
In short: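 After overnight attachment, ESRE-bla HeLa cells were treated with Tox21 library compounds for 5 hr. CellTiter-Glo luminescence, read 30 min post-addition at room temperature, reported viability.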

[5] = qHTS assay to identify small molecule antagonists of the retinoid-related orphan receptor gamma (ROR-gamma) signaling pathway - cell viability counter screen (AID 1159520); note: nearly all actives have a fitted effect of over 50% in size
In short: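 Cytotoxicity was read from cellular ATP (CellTiter-Glo luminescence) after 16 hr at 37 C with 1 uM doxycycline induction. The inducer was added 2 hr after compound transfer to Tet-on ROR gamma CHO cells.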

[6] = qHTS assay to identify small molecule agonists of the AP-1 signaling pathway - cell viability counter screen (AID 1159525; calls by dose curve; note: nearly all actives have a fitted effect of over 55% in size)
In short: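 Intracellular ATP by Cell Titer Glo luminescence (30 min, RT) in the same ME-180 AP-1-bla wells after the 5 h compound exposure at 37 °C. Normalised to tetra n-octyl ammonium bromide and DMSO controls.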

[7] = qHTS assay to identify small molecule agonists of the AP-1 signaling pathway (AID 1159526; calls by dose curve)
[8] = qHTS assay to identify small molecule agonists of the RXR signaling pathway - cell viability counter screen (AID 1159529); note: series mostly up to about 77 µM; nearly all actives have a fitted effect of over 50% in size
In short: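 RXR-alpha-UAS-bla HEK 293T cells in medium with 2% charcoal-stripped FBS were pre-incubated 5 hr, then compound-treated 16 hr at 37 C. Viability was read by CellTiter-Glo luminescence in the same wells as the beta-lactamase assay, with tetraoctyl ammonium bromide as positive control.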

[9] = qHTS assay to identify small molecule antagonists of the retinoid acid receptor (RAR) signaling pathway - cell viability counter screen (AID 1159551); note: nearly all actives have a fitted effect of over 35% in size
In short: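 ATP-based viability, C3RL4 cells, 6 h at 37 C with 1 uM final retinol co-added after compound; luminescence read 30 min post CellTiter-Glo, RT.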

[10] = qHTS assay to identify small molecule antagonists of the retinoic acid receptor (RAR) signaling pathway (AID 1159552; note: nearly all actives have a fitted effect of over 50% in size)
In short: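 Retinol signaling pathway inhibitors screened in C3RL4 RARE-luciferase reporter cells seeded overnight at 37 C, then compounds added with 1 uM (final) retinol as pathway substrate. After 6 hr at 37 C, luciferase luminescence read after 30 min at room temperature.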

[11] = qHTS assay to identify small molecule antagonists of the estrogen related receptor (ERR) signaling pathway from Tox21 library - cell viability counter screen (AID 1224834); note: nearly all actives have a fitted effect of over 30% in size
In short: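 Compounds in DMSO were pinned onto ERR cells that had been incubated for 6 h, and the plates were held at 37 C for 17.5 h. CellTiter-Fluor reagent was then added and fluorescence was measured after 30 min.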

[12] = qHTS assay to identify small molecule agonists of the retinoic acid receptor (RAR) signaling pathway (AID 1159553)
In short: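 Quantitative high-throughput format: the Tox21 10K library was tested on C3RL4 RARE-luciferase cells for 6 hr at 37 C and 5% CO2, with luminescence measured after a 30 min room-temperature reagent step.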

[13] = target: Retinoic acid receptor RXR-alpha (Homo sapiens) (UniProt P19793); test: qHTS assay to identify small molecule agonists of the RXR signaling pathway (AID 1159527; calls by dose curve; note: nearly all actives have a fitted effect of over 35% in size)
Retinoic acid receptor RXR-alpha (Homo sapiens), sequence (P19793 whole entry, looked up): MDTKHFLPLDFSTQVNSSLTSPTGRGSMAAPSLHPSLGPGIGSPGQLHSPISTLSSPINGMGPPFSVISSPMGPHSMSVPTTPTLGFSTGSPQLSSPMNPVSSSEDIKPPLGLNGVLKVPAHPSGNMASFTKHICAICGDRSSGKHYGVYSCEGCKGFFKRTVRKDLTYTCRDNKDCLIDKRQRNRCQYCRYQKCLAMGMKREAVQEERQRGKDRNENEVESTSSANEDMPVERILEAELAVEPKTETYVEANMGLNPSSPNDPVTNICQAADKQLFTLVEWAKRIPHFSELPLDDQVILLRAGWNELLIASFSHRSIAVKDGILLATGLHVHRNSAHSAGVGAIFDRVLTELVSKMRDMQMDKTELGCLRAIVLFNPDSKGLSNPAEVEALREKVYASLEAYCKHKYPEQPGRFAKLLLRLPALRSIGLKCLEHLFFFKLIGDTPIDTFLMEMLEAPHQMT
In short: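 GeneBLAzer RXR-alpha-UAS-bla HEK 293T cells in 2% charcoal-stripped FBS medium were exposed to compounds for 16 hr at 37 C in agonist mode. Beta-lactamase reporter read as 460/530 nm FRET ratio after 2 hr substrate loading.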

[14] = qHTS assay to identify small molecule antagonists of the vitamin D receptor (VDR) signaling pathway - cell viability counter screen (AID 743225); note: nearly all actives have a fitted effect of over 50% in size
In short: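 VDR-UAS-bla HEK 293T cells were plated and incubated 4 h at 37C, then dosed with compound plus 3 nM (final) 1-alpha,25-dihydroxyvitamin D3 for 16 h. After the 2 h beta-lactamase read, viability in the same wells was read as CellTiter-Glo luminescence after 30 min at room temperature.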

Measured: Potency

Cc1cc(C)nc(Nc2ccccc2)n1
not listed: [12] | [13] | [14]
inactive: all other assays above

CCOC(=O)/C=C(C)/C=C/C[C@@H](C)CCCC(C)C
not listed: [10] | [13] | [14]
inactive: all other assays above

COc1cccc(C(=O)NN(C(=O)c2cc(C)cc(C)c2)C(C)(C)C)c1C
not listed: [8] | [11] | [14]
inactive: all other assays above

CC(C)[N+](=O)[O-]
not listed: [13]
inactive: all other assays above

Nc1ccccc1Cl
not listed: [10] | [12]
inactive: all other assays above

COP(=S)(OC)Oc1c(Cl)cc(C)cc1Cl
not listed: [14]
inactive: all other assays above

O=C1OC(=O)C2C1C1(Cl)C(Cl)=C(Cl)C2(Cl)C1(Cl)Cl (centres undefined)
not listed: [8] | [13]
inactive: all other assays above

Cc1ccccc1CO[C@@H]1C[C@@]2(C(C)C)CC[C@]1(C)O2
not listed: [8] | [9] | [10]
inactive: all other assays above

CCN(CC)C(C)C(=O)c1ccccc1 (centres undefined)
inactive: all assays above

CNC(=O)Oc1ccccc1C1OCCO1
not listed: [13]
inactive: all other assays above

OC(c1ccc(F)cc1)(c1cncnc1)c1ccccc1Cl (centres undefined)
not listed: [13]
inactive: all other assays above
